Data: ChEMBL document CHEMBL1961873, “Compounds: GSK PKIS; Assays: Nanosyn kinase panel” (2012)

How the values were obtained:
[1] = target: Mitogen-activated protein kinase kinase kinase kinase 4 (Homo sapiens) (UniProt O95819); details: at 1 µM;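 also: reported figure is an averaged inhibition value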
[2] = target: Dual specificity mitogen-activated protein kinase kinase 1 (Homo sapiens) (UniProt Q02750); details: at 0.1 µM
[3] = target: Dual specificity mitogen-activated protein kinase kinase 1 (Homo sapiens) (UniProt Q02750); details: at 1 µM
[4] = target: Misshapen-like kinase 1 (Homo sapiens) (UniProt Q8N4C8); details: at 0.1 µM
[5] = target: Misshapen-like kinase 1 (Homo sapiens) (UniProt Q8N4C8); details: at 1 µM
[6] = target: T1, Serine/threonine-protein kinase 4 (Homo sapiens) (UniProt Q13043); details: at 0.1 µM
T1 sequence (whole entry): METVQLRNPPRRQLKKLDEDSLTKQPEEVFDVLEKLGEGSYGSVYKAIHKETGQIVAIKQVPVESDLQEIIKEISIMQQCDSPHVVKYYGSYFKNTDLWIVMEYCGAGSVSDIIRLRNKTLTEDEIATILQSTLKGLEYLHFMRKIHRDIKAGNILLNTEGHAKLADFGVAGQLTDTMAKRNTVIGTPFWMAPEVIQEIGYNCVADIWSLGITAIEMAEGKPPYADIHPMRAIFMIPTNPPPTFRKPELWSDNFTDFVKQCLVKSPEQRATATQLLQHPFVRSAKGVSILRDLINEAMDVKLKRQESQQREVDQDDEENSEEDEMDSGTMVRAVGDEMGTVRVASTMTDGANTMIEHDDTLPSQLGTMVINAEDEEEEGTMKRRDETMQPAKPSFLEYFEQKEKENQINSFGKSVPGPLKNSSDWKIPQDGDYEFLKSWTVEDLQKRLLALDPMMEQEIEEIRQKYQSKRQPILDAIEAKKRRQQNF

[7] = target: T1, Serine/threonine-protein kinase 4 (Homo sapiens); details: at 1 µM
[8] = target: T2, Serine/threonine-protein kinase 3 (Homo sapiens) (UniProt Q13188); details: at 0.1 µM
T2 sequence (whole entry): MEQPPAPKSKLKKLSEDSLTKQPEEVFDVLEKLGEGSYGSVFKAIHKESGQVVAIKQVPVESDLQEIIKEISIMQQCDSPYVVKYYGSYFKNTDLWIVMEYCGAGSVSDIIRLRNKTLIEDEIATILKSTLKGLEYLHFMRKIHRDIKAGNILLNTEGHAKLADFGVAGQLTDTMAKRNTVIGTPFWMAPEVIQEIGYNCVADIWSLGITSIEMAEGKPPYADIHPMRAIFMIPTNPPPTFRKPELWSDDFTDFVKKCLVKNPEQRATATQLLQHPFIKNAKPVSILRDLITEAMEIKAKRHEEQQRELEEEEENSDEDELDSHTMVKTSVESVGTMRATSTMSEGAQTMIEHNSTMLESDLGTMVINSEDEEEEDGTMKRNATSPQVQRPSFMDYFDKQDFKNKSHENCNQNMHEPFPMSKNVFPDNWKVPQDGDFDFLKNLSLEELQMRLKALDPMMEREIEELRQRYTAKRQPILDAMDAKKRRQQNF

[9] = target: T2, Serine/threonine-protein kinase 3 (Homo sapiens); details: at 1 µM
[10] = target: Serine/threonine-protein kinase 26 (Homo sapiens) (UniProt Q9P289); details: at 0.1 µM
Sequence of Serine/threonine-protein kinase 26 (Homo sapiens) (Q9P289 2-416 limits assumed): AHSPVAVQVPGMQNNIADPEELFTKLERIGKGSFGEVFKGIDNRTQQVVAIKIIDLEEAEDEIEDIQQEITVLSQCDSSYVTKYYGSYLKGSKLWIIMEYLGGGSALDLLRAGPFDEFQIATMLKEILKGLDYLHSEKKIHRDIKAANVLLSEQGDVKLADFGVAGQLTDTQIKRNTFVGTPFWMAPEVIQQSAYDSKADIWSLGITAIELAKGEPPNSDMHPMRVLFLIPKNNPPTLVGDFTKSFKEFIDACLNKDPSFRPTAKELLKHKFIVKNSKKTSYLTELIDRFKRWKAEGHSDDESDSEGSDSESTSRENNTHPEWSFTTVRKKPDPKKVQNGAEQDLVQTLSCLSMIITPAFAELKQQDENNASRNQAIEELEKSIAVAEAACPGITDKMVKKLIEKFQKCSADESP

[11] = target: Serine/threonine-protein kinase 26 (Homo sapiens) (UniProt Q9P289); details: at 1 µM
[12] = target: Serine/threonine-protein kinase PAK 1 (Homo sapiens) (UniProt Q13153); details: at 0.1 µM
Sequence of Serine/threonine-protein kinase PAK 1 (Homo sapiens) (Q13153 whole entry): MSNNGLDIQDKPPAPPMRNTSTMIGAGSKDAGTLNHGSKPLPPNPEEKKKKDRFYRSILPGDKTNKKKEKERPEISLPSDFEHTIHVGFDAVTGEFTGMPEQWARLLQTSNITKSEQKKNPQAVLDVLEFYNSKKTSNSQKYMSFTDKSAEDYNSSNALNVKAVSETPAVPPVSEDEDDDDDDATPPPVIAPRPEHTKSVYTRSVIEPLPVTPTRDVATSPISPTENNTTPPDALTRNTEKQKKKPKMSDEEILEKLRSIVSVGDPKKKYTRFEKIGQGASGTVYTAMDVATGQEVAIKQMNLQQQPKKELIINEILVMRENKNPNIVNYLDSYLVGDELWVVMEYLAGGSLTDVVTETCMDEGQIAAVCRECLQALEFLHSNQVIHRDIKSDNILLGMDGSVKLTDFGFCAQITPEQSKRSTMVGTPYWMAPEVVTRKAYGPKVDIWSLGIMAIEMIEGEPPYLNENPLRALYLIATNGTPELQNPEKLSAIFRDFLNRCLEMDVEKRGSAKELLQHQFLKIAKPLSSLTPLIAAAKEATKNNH

[13] = target: Serine/threonine-protein kinase PAK 1 (Homo sapiens) (UniProt Q13153); details: at 1 µM
[14] = target: Serine/threonine-protein kinase PAK 2 (Homo sapiens) (UniProt Q13177); details: at 0.1 µM
Sequence of Serine/threonine-protein kinase PAK 2 (Homo sapiens) (Q13177 whole entry): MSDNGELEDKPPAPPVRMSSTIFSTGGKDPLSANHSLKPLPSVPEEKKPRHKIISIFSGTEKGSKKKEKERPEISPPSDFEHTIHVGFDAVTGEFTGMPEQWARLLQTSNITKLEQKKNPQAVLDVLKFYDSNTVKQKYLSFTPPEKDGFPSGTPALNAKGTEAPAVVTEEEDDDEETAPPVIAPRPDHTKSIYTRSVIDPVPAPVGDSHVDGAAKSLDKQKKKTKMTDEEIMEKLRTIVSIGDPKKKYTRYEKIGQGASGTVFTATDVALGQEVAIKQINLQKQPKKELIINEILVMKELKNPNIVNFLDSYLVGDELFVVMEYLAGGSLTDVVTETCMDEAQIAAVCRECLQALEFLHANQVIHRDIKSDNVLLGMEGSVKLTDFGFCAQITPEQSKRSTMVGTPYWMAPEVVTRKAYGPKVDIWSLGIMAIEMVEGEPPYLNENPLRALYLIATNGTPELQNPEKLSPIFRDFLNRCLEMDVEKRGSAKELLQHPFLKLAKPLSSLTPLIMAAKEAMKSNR

[15] = target: Serine/threonine-protein kinase PAK 2 (Homo sapiens) (UniProt Q13177); details: at 1 µM
[16] = target: Serine/threonine-protein kinase PAK 3 (Homo sapiens) (UniProt O75914); details: at 0.1 µM
Sequence of Serine/threonine-protein kinase PAK 3 (Homo sapiens) (O75914 whole entry, looked up): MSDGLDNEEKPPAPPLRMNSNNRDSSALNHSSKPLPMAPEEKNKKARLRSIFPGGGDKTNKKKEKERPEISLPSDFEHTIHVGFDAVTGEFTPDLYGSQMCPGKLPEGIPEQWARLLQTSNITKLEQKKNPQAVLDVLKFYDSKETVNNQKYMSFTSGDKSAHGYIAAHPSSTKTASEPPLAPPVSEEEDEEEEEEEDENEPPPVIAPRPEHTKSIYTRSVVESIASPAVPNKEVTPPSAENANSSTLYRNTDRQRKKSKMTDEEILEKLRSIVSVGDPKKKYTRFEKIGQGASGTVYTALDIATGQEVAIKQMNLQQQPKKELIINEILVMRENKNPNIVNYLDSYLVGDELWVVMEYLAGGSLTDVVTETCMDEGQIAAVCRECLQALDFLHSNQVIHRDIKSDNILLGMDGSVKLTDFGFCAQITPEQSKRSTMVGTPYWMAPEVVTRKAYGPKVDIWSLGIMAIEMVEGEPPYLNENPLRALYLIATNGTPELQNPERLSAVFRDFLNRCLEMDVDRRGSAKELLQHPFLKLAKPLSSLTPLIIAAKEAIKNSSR

[17] = target: Serine/threonine-protein kinase PAK 3 (Homo sapiens) (UniProt O75914); details: at 1 µM
[18] = target: Serine/threonine-protein kinase PAK 5 (Homo sapiens) (UniProt Q9P286); details: at 0.1 µM
Sequence of Serine/threonine-protein kinase PAK 5 (Homo sapiens) (Q9P286 whole entry, looked up): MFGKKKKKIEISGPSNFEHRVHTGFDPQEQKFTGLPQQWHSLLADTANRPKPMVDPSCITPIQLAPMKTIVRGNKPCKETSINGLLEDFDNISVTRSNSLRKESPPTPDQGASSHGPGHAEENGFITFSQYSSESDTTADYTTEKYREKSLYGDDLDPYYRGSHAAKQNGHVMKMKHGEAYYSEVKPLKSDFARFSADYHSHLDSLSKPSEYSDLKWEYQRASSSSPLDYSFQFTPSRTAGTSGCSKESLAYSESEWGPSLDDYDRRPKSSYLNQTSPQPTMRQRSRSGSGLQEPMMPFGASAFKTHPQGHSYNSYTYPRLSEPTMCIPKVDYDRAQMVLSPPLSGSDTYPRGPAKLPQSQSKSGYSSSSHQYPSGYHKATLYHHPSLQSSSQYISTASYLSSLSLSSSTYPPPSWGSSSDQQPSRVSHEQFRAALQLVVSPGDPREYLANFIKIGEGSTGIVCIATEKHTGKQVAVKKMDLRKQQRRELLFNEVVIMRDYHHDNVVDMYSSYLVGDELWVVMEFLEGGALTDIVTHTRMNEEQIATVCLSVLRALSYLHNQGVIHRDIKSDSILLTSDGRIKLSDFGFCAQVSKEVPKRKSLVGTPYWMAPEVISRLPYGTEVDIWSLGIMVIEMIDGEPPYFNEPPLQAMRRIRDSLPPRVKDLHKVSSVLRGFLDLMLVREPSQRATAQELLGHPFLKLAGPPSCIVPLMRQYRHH

[19] = target: Serine/threonine-protein kinase PAK 5 (Homo sapiens) (UniProt Q9P286); details: at 1 µM
[20] = target: Serine/threonine-protein kinase PAK 6 (Homo sapiens) (UniProt Q9NQU5); details: at 0.1 µM;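 also: mean PAK6 inhibition reported from the GSK PKIS screen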
Sequence of Serine/threonine-protein kinase PAK 6 (Homo sapiens) (Q9NQU5 whole entry, looked up): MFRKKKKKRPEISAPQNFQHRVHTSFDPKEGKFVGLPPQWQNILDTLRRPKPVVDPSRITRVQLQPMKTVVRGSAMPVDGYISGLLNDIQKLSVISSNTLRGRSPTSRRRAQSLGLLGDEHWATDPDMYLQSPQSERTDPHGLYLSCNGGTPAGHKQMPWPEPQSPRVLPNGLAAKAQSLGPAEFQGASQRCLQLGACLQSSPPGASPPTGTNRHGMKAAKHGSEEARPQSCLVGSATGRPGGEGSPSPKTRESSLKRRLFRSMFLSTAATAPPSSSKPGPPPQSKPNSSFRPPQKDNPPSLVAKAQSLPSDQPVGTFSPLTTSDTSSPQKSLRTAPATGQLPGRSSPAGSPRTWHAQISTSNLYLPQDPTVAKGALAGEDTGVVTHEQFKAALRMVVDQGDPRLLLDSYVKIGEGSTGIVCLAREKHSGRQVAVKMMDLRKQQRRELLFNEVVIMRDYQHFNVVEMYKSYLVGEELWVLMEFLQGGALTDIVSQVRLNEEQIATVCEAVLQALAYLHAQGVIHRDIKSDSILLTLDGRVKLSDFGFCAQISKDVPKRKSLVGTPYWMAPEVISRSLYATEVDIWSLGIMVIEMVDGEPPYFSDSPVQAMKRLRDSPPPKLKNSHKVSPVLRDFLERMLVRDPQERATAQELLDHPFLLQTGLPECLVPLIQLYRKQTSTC

Sequence of Dual specificity mitogen-activated protein kinase kinase 1 (Homo sapiens) (Q02750 whole entry): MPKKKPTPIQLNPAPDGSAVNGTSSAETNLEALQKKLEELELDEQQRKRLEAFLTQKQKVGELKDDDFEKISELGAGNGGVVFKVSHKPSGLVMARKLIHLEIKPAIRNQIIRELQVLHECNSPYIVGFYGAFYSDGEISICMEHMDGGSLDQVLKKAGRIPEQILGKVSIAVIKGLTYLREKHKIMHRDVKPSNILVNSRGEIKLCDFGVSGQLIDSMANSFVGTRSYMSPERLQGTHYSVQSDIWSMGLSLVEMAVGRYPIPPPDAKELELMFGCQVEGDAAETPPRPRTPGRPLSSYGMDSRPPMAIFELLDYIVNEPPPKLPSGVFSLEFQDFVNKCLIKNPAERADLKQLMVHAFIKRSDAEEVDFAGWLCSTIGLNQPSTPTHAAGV

Row | SMILES | inhibition [1] [%] | inhibition [2] [%] | inhibition [3] [%] | inhibition [4] [%] | inhibition [5] [%] | inhibition [6] [%] | inhibition [7] [%] | inhibition [8] [%] | inhibition [9] [%] | inhibition [10] [%] | inhibition [11] [%] | inhibition [12] [%] | inhibition [13] [%] | inhibition [14] [%] | inhibition [15] [%] | inhibition [16] [%] | inhibition [17] [%] | inhibition [18] [%] | inhibition [19] [%] | inhibition [20] [%]
1 | c1ccc(Oc2ccc(Nc3ncc(-c4ccccc4)o3)cc2)cc1 | 6.86 | 0.88 | 1.76 | 3.49 | 7.84 | 1.03 | 1.83 | 0.33 | 0.37 | -1.17 | 0.79 | -1.14 | 6.59 | 0.5 | -0.36 | 0.64 | 0.63 | -0.61 | 2.2 | -2.49
2 | NS(=O)(=O)c1ccc(N/N=C2\C(=O)Nc3ccc(C(=O)NCCCn4ccnc4)cc32)cc1 | 52.1 | 10.7 | 38 | 9.83 | 41.5 | 28.6 | 75.5 | 22.2 | 70 | -0.28 | 6.6 | 4.13 | 11.5 | 0.82 | 2.78 | 4.22 | 5.04 | – | -1.29 | -2.98
3 | NC(=O)c1ccc(Oc2nccc(-c3c(-c4ccc(F)cc4)ncn3C3CCNCC3)n2)cc1 | 3.93 | 4.51 | 4.62 | 6.11 | 6.81 | 4.07 | 4.99 | 8.2 | 7.98 | -1.23 | 2.28 | 10 | 11 | 2.27 | 2.2 | 6.67 | 9.21 | 4.23 | 0.82 | -4.02
4 | NS(=O)(=O)c1ccc(Nc2cc(-c3ccc(O)c(F)c3)n[nH]2)cc1 | 76.2 | -2.69 | -3.65 | 11.6 | 65.7 | -1.34 | 12.6 | -1.84 | 9.64 | 0.95 | 3.14 | -5.59 | -0.83 | -1.12 | -1.29 | -4.62 | -3.25 | -6.87 | -2.39 | 1.44
5 | O=C(Nc1n[nH]c2nc(-c3ccc(O)cc3)c(Br)cc12)C1CC1 | 75.2 | 7.68 | 8.1 | 26.4 | 67.7 | 5.36 | 10.2 | 6.31 | 10.6 | 4.96 | 35 | 7.71 | 8.21 | 2.36 | 3.87 | – | 6.07 | 1.12 | 8.52 | -0.4
6 | Cc1ccc(NC(=O)c2ccoc2)cc1-c1ccc(C(=O)NCC2CC2)cc1 | 1.38 | 2.89 | 2.27 | 2.91 | 1.4 | 4.29 | 2.08 | 4.78 | 4.5 | -1.09 | -2.75 | 3.52 | 4.54 | 0.23 | -1.68 | 2.22 | 1.14 | -1.43 | 2.58 | -5.33
